Among all 300,000 compounds or so, about 1,200 (0.4%) were called active. Not shown: some 3% with an inconclusive outcome. Calls come from the whole dose curve; as a rule, active = well fitted inhibition curve with a large enough effect; inconclusive = small, poorly fitted or top-dose-only effect, or another doubt; inactive = no such curve, though single readings can be large or run the other way. Many of the other results were omitted from the sample, so actives are more common in it than they were.
target: Lysosomal alpha-glucosidase (Homo sapiens) (UniProt P10253); experiment: qHTS Assay for Inhibitors and Activators of Human alpha-Glucosidase Cleavage of Glycogen; details: recombinant GAA, glycogen substrate, Amplex Red glucose oxidase fluorescence; series mostly up to 76.3 µM;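 note: the screen sought inhibitors and activators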
How it was run: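 Recombinant enzyme (4 nM final) with compounds titrated up to 77 uM and bovine liver glycogen (30 ug) in citrate pH 5.0, 0.01% Tween-20, 37 C 40 min. Released glucose detected by Amplex Red/glucose oxidase (Ex 573/Em 610); AC50 from Hill fits.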
Potency is the fitted concentration of half-maximal effect.

Potency, active:
CC(=O)Oc1cccc(N2C(=O)CC(Nc3ccc(N4CCOCC4)cc3)C2=O)c1 (stereo unspecified) 35.5 µM
CC(=O)N1CCN(c2ccc(NCc3ccc(C(C)C)cc3)cc2)CC1 31.6 µM
Cn1c(=O)n(C)c2cc(CNc3ccc(N4CCOCC4)c(C(=O)O)c3)ccc21 9.92 µM
C/C(=N\O)C1(C)N(O)C(C)(C)C(c2ccc(Br)cc2)=[N+]1[O-] (stereo unspecified) 6.26 µM
O=C(CCc1ccccc1)NNc1ccc(F)cc1 20 µM
O=[N+]([O-])c1ccccc1Nc1ccc(O)cc1 10 µM
O=C(CCl)NNc1cccc(Cl)n1 20 µM
O=C(O)/C=C/C(=O)NNc1ccc([N+](=O)[O-])cc1 14 µM
CCCc1nc2ccccc2c(=O)n1/N=C/c1ccc(O)c(O)c1 11.2 µM
Oc1ccc(/C=N/Nc2ccc(C(F)(F)F)cn2)cc1O 3.52 µM
CCOc1ccc(CNC(=O)C2CCN(c3nnc(-n4cccc4CNc4ccc(C)cc4)s3)CC2)cc1OC 31.6 µM

Potency, inactive:
COc1ccc2[nH]c3c(c2c1)CCN(C(=O)CCC1CCCC1)C3c1ccc(F)cc1 (stereo unspecified)
COc1cccc(C(=O)NC(=O)Nc2ccc(-c3cc(C(F)(F)F)nn3-c3ccccc3)cc2)c1
COc1ccc(-c2cc(=O)c3c(O)cc(O[C@@H]4O[C@H](CO[C@@H]5O[C@@H](C)[C@H](O)[C@@H](O)[C@H]5O)[C@@H](O)[C@H](O)[C@H]4O)cc3o2)cc1O
CCOC(=O)COc1cc(O)c2c(=O)cc(-c3ccccc3)oc2c1
CCCCN1C(=O)c2[nH]nc(-c3ccccc3O)c2C1c1cccc(OCc2ccccc2)c1 (stereo unspecified)
COc1ccccc1NC(=O)Cn1cnc2ccc(S(=O)(=O)N3CCC(C)CC3)cc2c1=O
Cn1sc(NC(=O)c2ccccc2)nc1=O
COc1ccc(C(=O)NN(C)c2nc(-c3ccccc3)cc(C)c2S(C)(=O)=O)cc1
O=c1c2cccnc2n(Cc2cccc(F)c2)c(=O)n1Cc1ccccc1Cl
Cc1oc(-c2ccccc2)nc1Cn1c(SCc2cccc(C(F)(F)F)c2)nc2cccnc21
Cc1c(C(=O)N2CCCC2)oc2c1-c1nn(CC(=O)NCc3ccc(OC(C)C)cc3)cc1CC2
CSc1nc(Nc2ccc(F)cc2)cc(-c2ccccc2)n1
COc1ccc(NC(=O)CSc2nc3ncccc3[nH]2)c(OC)c1
O=C(CSc1nc(-c2cccc(F)c2)[nH]c1-c1ccccc1)Nc1ccc2c(c1)OCO2
Cc1ccc(S(=O)(=O)CC(=O)Nc2c(C)n(C)n(-c3ccccc3)c2=O)cc1
CC(C)C(=O)Nc1nc2c(s1)CC(C(C)(C)C)CC2 (stereo unspecified)
O=C(Nc1ccccc1-c1nc2ccccc2[nH]c1=O)c1cccs1
CCOc1ccc(-n2c(O)c(/C=N/c3ccnn3Cc3ccncc3)c3ccccc3c2=O)cc1
CCOc1ccc(-n2c(O)c(/C=N/Nc3nc(C)cc(C)n3)c3ccccc3c2=O)cc1
O=C(O)c1ccccc1C(=O)Nc1ccccc1[N+](=O)[O-]
O=[N+]([O-])c1ccc(O)c(/C=N/Nc2ccccc2[N+](=O)[O-])c1
CCOc1ccc(N(CC)S(=O)(=O)N2CCCC(C(=O)Nc3ccc(C(C)=O)cc3)C2)cc1 (stereo unspecified)
COc1cccc(NC(=O)N(Cc2cn(C)c3ccccc23)C2CCCCCC2)c1
Cc1csc(NC(=O)Nc2ccccc2[N+](=O)[O-])n1
COc1cc(SC)ccc1C(=O)Nc1nc(C)cs1
CC1=C(C(=O)OCC2CCCCC2)C(c2c(F)cccc2Cl)CC(=O)N1 (stereo unspecified)
CCOc1ccc(N(CC)C(=O)c2noc3c2COc2ccc(C)cc2-3)cc1
CC(C)Cn1c(=O)c2ccccc2n2c(CCC(=O)N3CCN(c4cccc(Cl)c4)CC3)nnc12
CCOc1ccc(N/C=C/C(=O)c2ccccc2)cc1
CC(=O)c1ccc(NC(=O)c2nc(-c3ccc(C)cc3)n3c2CCCCC3)cc1
C/C(=N\Nc1nc(Nc2ccccc2)nc(N2CCOCC2)n1)c1cccs1
CCOc1ccc(N/C=C/C(=O)c2cc(OC)c(OC)c(OC)c2)cc1
COc1ccc(Cl)cc1NC(=O)CSc1nc(-c2cccs2)cc(C(F)(F)F)n1
CCOc1ccccc1C(=O)NC1(C(F)(F)F)NC(=O)N(CCc2ccc(OC)c(OC)c2)C1=O (stereo unspecified)
Cc1ccc(NC(=O)Nc2ccccc2)c(Br)c1
C=CCNc1scc(-c2ccccc2)[n+]1CC=C
CCc1nnc(SCc2c(F)cccc2Cl)c2cc3sccc3n12
CN(CC(=O)Nc1cccc(C(F)(F)F)c1)S(=O)(=O)c1cccs1
COc1ccc2c(c1)Cc1sc(NC(=O)c3ccccc3Br)nc1-2
CCc1ccc(NC(=O)CCS(=O)(=O)c2cc3c(cc2Cl)NC(=O)CO3)cc1
Cc1cc(C)n2nc(C(=O)NC(C)(C)C)nc2n1
Cc1cc(C)n2nc(C(=O)N3CCN(Cc4ccc5c(c4)OCO5)CC3)nc2n1
CCN(CCCNC(=O)c1cc2cc3cc(OC)ccc3nc2s1)c1ccccc1
CSc1nc(-c2ccccc2Cl)nc2c1Cc1c(CO)cnc(C)c1O2
Cc1[nH]n(-c2cccc(Cl)c2)c(=O)c1/C=N/n1c(C)nc2ccccc2c1=O
O=c1c2ccccc2ncn1/N=C/c1ccccc1
O=C(Nc1ccc2nc(SCCOc3ccccc3Cl)sc2c1)c1ccco1
COc1cc(OC)cc(C(=O)Nc2cc3nn(-c4ccccc4)nc3cc2Cl)c1
Cc1c(NS(=O)(=O)c2ccc(Cl)cc2)c(=O)n(-c2ccccc2)n1C
COc1ccccc1CNc1ccc(-c2nc(-c3ccccc3C)no2)cc1[N+](=O)[O-]

— PubChem BioAssay AID2100 (National Center for Advancing Translational Sciences (NCATS), 2009)
